Reference: PubChem BioAssay AID463173 (ICCB-Longwood Screening Facility, Harvard Medical School, 2010)
About 4,300 (8.3%) of roughly 52,000 compounds were called active. This excerpt belongs to a sample that is enriched for actives. Unmarked numbers belong to inactive results. Rule as the data show it: active = survival mostly below about 52% (no sharp cut-off); inactive = mostly above about 56%.

These compounds were tested on DeltatarO mutant (assay: S. aureus survival, RN4220 and DeltatarO strains – OD600, teichoic acid synthesis inhibitors, primary screen (AID 463173)). Conditions: S. aureus RN4220 wild type/DeltatarO growth, OD600, 18 h, stronger effect = lower value, screened at 18.75 µg/mL (by protocol).
For `CCCSc1ncc(Cl)c(C(=O)Nc2sc3c(c2C(=O)NCCOC)CCCC3)n1`, the survival was 92%. `Cc1ccc2c(CNCc3cccc(Cl)c3)c(C(=O)O)n(Cc3ccc(F)cc3Cl)c2c1` showed a survival of 70%. With `CC(C)c1ccc(C2=CC(c3cccc(Cl)c3)n3c(nc4ccccc43)N2)cc1` (stereo unspecified) the survival was 76%. With `COc1ccccc1-c1c(C(F)(F)F)oc2c(CN3CCCCC3C)c(O)ccc2c1=O` (stereo unspecified) the survival was 62%. For `NC(=O)Cn1cc(F)c(=O)[nH]c1=O`, the survival was 87%. `COc1ccc(CNC(=O)c2ccc3nc(-c4ccc(F)cc4)c(-c4ccc(F)cc4)nc3c2)cc1` showed a survival of 78%. `Cc1ccc(C(=O)CSc2ncn(-c3ccccc3)n2)c(C)c1` showed a survival of 42%. `CCOc1ccc(NS(=O)(=O)c2ccc3nc(-c4ccccc4)[nH]c3c2)cc1` was tested, and the survival was 64%. For `CCc1ccc(-n2c(=O)c3c(C)c(C(=O)N(C)C)sc3n(CC(=O)Nc3cc(Cl)ccc3C)c2=O)cc1`, the survival was 131%. `CCOc1ccc(NC(=O)c2ccc3[nH]c(C)cc(=O)c3c2)cc1` was tested, and the survival was 79%. Work on `CCCC(=O)Nc1nnc(S(=O)(=O)N(C)c2ccccc2)s1` yielded a survival of 108%. `Cc1ccc(Nc2cc(C)nc3nc(Cc4ccc(Cl)cc4)nn23)cc1` was tested, and the survival was 52%. With `CC(C)c1ccc(CNC(=O)c2ccc(N3CCCC3)c(NC(=O)NCc3ccccc3)c2)cc1` the survival was 73%. For `OCCN(Cc1ccccc1)Cc1ccccc1O`, the survival was 102%. Work on `O=C1c2ccccc2C(=O)N1CCCn1nnc(-c2ccc(N3CCOCC3)cc2)n1` yielded a survival of 74%. `COc1ccc(NC(=O)c2nc(SCc3ccccc3F)ncc2Cl)cc1` gave a survival of 73%. `Cc1cc(NC(=O)CSc2nc(-c3ccccc3F)nc3c2c(=O)n(C)c(=O)n3C)no1` showed a survival of 86%. Work on `CCOC(=O)N1CCN(Cc2nc3cc(NC(=O)c4ccc([N+](=O)[O-])cc4)ccc3n2C(C)C)CC1` yielded a survival of 75%. `COc1ccc(OC)c(CNC(=O)CSc2c3c(nc4cc(Cl)ccc24)CCCC3)c1` showed a survival of 68%. `CCOC(=O)Cn1c(=O)c2c(nc3n2CCN3c2ccc(CC)cc2)n(C)c1=O` was tested, and the survival was 79%. `CCOc1ccc2oc(=O)cc(CN3CCN(C(=O)c4cccc(Cl)c4)CC3)c2c1` showed a survival of 66%. Work on `O=C(Nc1ccccc1Cl)c1sc2cccc(Cl)c2c1Cl` yielded a survival of 63%. `COc1ccc2nc3sc(C(=O)NCCc4ccc(Cl)cc4)cc3cc2c1` gave a survival of 103%. Work on `CC(C)CNS(=O)(=O)c1ccc(S(=O)(=O)N2CCCC(C(=O)NC3CCCCC3)C2)cc1` (stereo unspecified) yielded a survival of 75%. For `COc1ccccc1Cc1nc2ccccc2nc1SCC(=O)N(C)c1ccc(F)cc1`, the survival was 83%. In the case of `COc1ccc(S(=O)(=O)N/N=C(/C2CCCCC2)C(F)(F)F)cc1`, the survival is reported as 35% (active). In the case of `OC1CN=C2C=CC=CN2C1` (stereo unspecified), the survival is reported as 89%. `CCN(CC)C(=O)Cn1cc(SCC(=O)Nc2ccccc2C)c2ccccc21` gave a survival of 74%. Work on `C=CCNc1nc(Cl)nc(Cl)n1` yielded a survival of 99%. In the case of `CCCCOc1ccc(C(=O)N(Cc2ccc(C(C)C)cc2)C2CCS(=O)(=O)C2)cc1` (stereo unspecified), the survival is reported as 22% (active). For `Oc1c(C(c2ccccc2F)N2CCN(c3ccccc3F)CC2)sc2nc(-c3ccco3)nn12` (stereo unspecified), the survival was 87%. For `COC(=O)c1c(C)sc(-c2c(-c3ccc4c(c3)OCCO4)[nH]c3c2c(=O)n(C)c(=O)n3C)c1O`, the survival was 43% (active). With `COc1ccc2cc(-c3nc(Cl)c4c5c(sc4n3)CCCC5)c(=O)oc2c1` the survival was 76%. For `Cc1ccc(-c2cc(NC(=O)C(C)Oc3ccccc3F)on2)cc1` (stereo unspecified), the survival was 33% (active). Work on `CCCOC(=O)c1c(NC(=O)C2c3ccccc3Oc3ccccc32)sc2c1CCCC2` yielded a survival of 77%. `Cc1cccc(C(=O)Nc2sc3c(c2C(=O)N2CCCCC2)CCC(C)C3)c1` (stereo unspecified) was tested, and the survival was -6% (active). `O=C(CCc1ccccc1)NC1CC(=O)N(c2ccccc2)C1` (stereo unspecified) was tested, and the survival was 94%. With `CC(C)Sc1nc2sc3c(c2c(=O)n1Cc1ccccc1)CCCC3` the survival was 13% (active). For `CCOc1ccccc1NC(=O)Cn1cc(C(=O)c2ccc(Cl)cc2)c(=O)c2ccc(C)nc21`, the survival was 87%. In the case of `CC(=O)N1c2ccc(S(=O)(=O)N3CCCCCC3)cc2CC1C(=O)NCc1cccc(F)c1` (stereo unspecified), the survival is reported as 65%. In the case of `COc1cccc(CCNC(=O)c2c(O)nc3cc(C)ccn3c2=O)c1`, the survival is reported as 82%. With `COc1ccc(N2CCN(C(=O)c3oc4ccccc4c3NC(=O)c3ccccc3OC)CC2)cc1` the survival was 131%. With `Cc1ccc(C(=O)c2cn(Cc3cccc(Cl)c3)c3nc(C)ccc3c2=O)cc1` the survival was 60% (active). `Cn1c(=O)c2c(nc(NCCc3ccccc3)n2Cc2cccc(Br)c2)n(C)c1=O` gave a survival of 50%. `Cc1ccc2nc(-c3ccc(C)c(NC(=O)CSc4ccc(Cl)cc4)c3)oc2c1` showed a survival of 85%. In the case of `COc1cccc(OCC(=O)NC2CC(=O)N(c3cccc(OC)c3)C2)c1` (stereo unspecified), the survival is reported as 106%. Compound `N#Cc1cccc(NC(=O)CCNS(=O)(=O)c2ccc3c(c2)CCN3C(=O)C2CC2)c1` has a survival of 82%. `O=C(Nc1ccccc1-c1nc2ccccc2s1)c1ccc(F)cc1` showed a survival of 81%. `Cc1ccc(NCc2cccn2-c2nnc(N3CCC(C(=O)NCc4ccc(OC(C)C)cc4)CC3)s2)cc1` gave a survival of 69%. `Cc1cc(C)c2c(CC(=O)N(Cc3ccc(N(C)C)cc3)Cc3ccco3)coc2c1` was tested, and the survival was 42% (active). Work on `O=C(/C=C/c1ccco1)Nc1ccc(-c2cc3ccccc3oc2=O)cc1` yielded a survival of 50%. `CC1=Nc2cc(C(=O)NC3CCCC3)ccc2Sc2ccc(Br)cc21` was tested, and the survival was 57%. With `Cc1ccc2nc(N3CCN(c4cccc(C)c4C)CC3)c3nncn3c2c1` the survival was 39% (active). For `Cc1ccc(C)c(CN2C(=O)C(=O)c3ccccc32)c1`, the survival was 92%. With `O=C(CSc1n[nH]c(-c2ccc(F)cc2)n1)N1CCN(c2ccc(F)cc2)CC1` the survival was -5% (active). `O=C1CC(c2cccc(O)c2)c2c(nc(SCc3ccccc3F)[nH]c2=O)N1` (stereo unspecified) gave a survival of 106%. `COc1cccc(C(=O)N2CCC(c3nc4ccccc4s3)CC2)c1` showed a survival of 70%. With `CCOc1ccccc1CNC(=O)c1ccc(Cn2c(=O)c3cccn3c3cccnc32)cc1` the survival was 44% (active). Compound `Cn1nccc1C(=O)NCc1ccc2c(c1)CCN2C(=O)c1ccc(F)cc1` has a survival of 65%. `CCCCCC(=O)Nc1ccc(NC(=O)c2cc3ccccc3o2)c(OC)c1` gave a survival of 68%. In the case of `CCc1ccc(NC(=O)Cn2ccn(-c3ccc(C)c(C)c3)c(=O)c2=O)cc1`, the survival is reported as 104%. In the case of `CCOc1ccc(C2C(C(=O)OC)=C(C)NC3=C2C(=O)c2ccccc23)cc1OC` (stereo unspecified), the survival is reported as 48%. With `CC1CCc2c(sc3nnn(Cc4ccc(F)cc4)c(=O)c23)C1` (stereo unspecified) the survival was -1% (active). In the case of `Cc1scc(CN2CCN(c3ccc(F)cc3)CC2)c1C`, the survival is reported as 64%. For `COc1ccc(NC(=O)c2cc(-c3ccc(F)cc3)no2)cc1OC`, the survival was 71%. `CCCCn1c(CNC(=O)C23CC4CC(CC(C4)C2)C3)nnc1SCC(=O)Nc1ccc(C)cc1` was tested, and the survival was 36% (active). Compound `O=c1oc(-c2cccc3ncccc23)nn1Cc1ccccc1F` has a survival of 102%. `CCCCOc1ccc(Cn2c(=O)oc3ccccc32)cc1` gave a survival of 127%. Compound `CCOc1ccc2c(c1)c(=O)c(S(=O)(=O)c1ccc(C)cc1)cn2Cc1ccccc1Cl` has a survival of 82%. In the case of `Cc1nn(-c2ccccc2)c(OC(=O)C(C)(C)C)c1Sc1ccccc1`, the survival is reported as 62%. Compound `O=C(CN1C(=O)CCn2nc(-c3ccccc3)cc21)NCc1ccccc1` has a survival of 106%. With `CCn1c2ccccc2c2cc(NC(=O)COc3cccc(C)c3)ccc21` the survival was 27% (active). In the case of `Cc1ccc(C)c(N2CCN(c3ncnc4onc(C)c34)CC2)c1`, the survival is reported as 90%. Compound `CN1CCN(C(=S)NCC2CCCO2)CC1` (stereo unspecified) has a survival of 64%. In the case of `COc1ccc(CCNC(=O)c2cn(C)c3ccc(S(=O)(=O)N(C)C)cc3c2=O)cc1OC`, the survival is reported as 84%. For `COc1ccc(S(=O)(=O)c2cc3cc(C(C)(C)C)cc(O)c3oc2=O)cc1`, the survival was 26% (active). In the case of `COc1ccc(CNC(=O)CCn2nc(C)c3c(C)n(-c4ccccc4)nc3c2=O)cc1OC`, the survival is reported as 0% (active). Compound `CCOC(=O)c1ccc(NC(=O)c2ccc3c(c2)c(C)c(C)n3Cc2ccc(F)cc2)cc1` has a survival of 91%. With `COC(=O)c1cc(-c2ccc(Cl)cc2)c2c(=O)[nH]c(=O)n(C)c2n1` the survival was 92%. With `CCOC(=O)c1cnc2ccc(OCC)cc2c1N1CCN(c2ccccc2F)CC1` the survival was 0% (active). With `CC(=O)c1cccc(NC(=O)c2nc3ccccc3nc2N2CCCCC2)c1` the survival was 71%. In the case of `CCOc1ccc(OCC)c(NC(=O)c2cnn(-c3ccc(F)cc3)c2-n2cccc2)c1`, the survival is reported as 80%. `Cc1ccc(-c2onc(C)c2C)cc1S(=O)(=O)N1CCc2ccccc21` gave a survival of 86%. With `Cc1cc2oc(C(=O)N(Cc3ccco3)Cc3ccccc3Cl)c(C)c2cc1C` the survival was 43% (active). For `CNCC(=O)NC(c1ccccc1)c1ccccc1`, the survival was 97%. With `CCc1ccccc1NC(=O)CSc1nc2ccccc2nc1Cc1cccc(OC)c1` the survival was 86%. `CCCCNc1nc2c(S(=O)(=O)c3ccc(C)cc3)nnn2c2ccsc12` was tested, and the survival was 114%. `CC1CCN(c2nc(-c3ccc(C(C)(C)C)cc3)nc3ccccc23)CC1` was tested, and the survival was 6% (active). In the case of `CCc1ccc(-c2nn(CC(=O)NC3CCCCC3)c3c2cnc2ccc(F)cc23)cc1`, the survival is reported as 72%. With `CCOC(=O)c1cccc(NC(=O)c2cc3cc4cc(OC)ccc4nc3s2)c1` the survival was 76%. `COc1ccc(-c2cc(C(=O)N3CCN(c4ccccc4)CC3)no2)cc1` gave a survival of 77%. `Cc1cc(Cl)ccc1NC(=O)Cn1nnc2sc(-c3ccccc3)cc2c1=O` was tested, and the survival was 106%. Compound `Cc1ccccc1OCC(O)Cn1c(=N)n(CCN2CCCCC2)c2ccccc21` (stereo unspecified) has a survival of 71%. With `COc1ccc(C(=O)Nc2cccc(OCc3cc(=O)n4c5c(sc4n3)CCCC5)c2)cc1OC` the survival was 53%. `CCOc1ccc(CC(=O)NCC(c2cccs2)S(=O)(=O)c2ccc(F)c(C)c2)cc1` (stereo unspecified) was tested, and the survival was 67%. In the case of `CCOC(=O)c1ccc(NC(=O)c2ccc(-c3cccc(Cl)c3C)o2)cc1`, the survival is reported as 37% (active).
